# Measured values taken from PubChem BioAssay AID2427 (National Center for Advancing Translational Sciences (NCATS), 2010).
# Calls of active or inactive are those of the source.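 The calls were made as follows: active = melting temperature shift above 3 C; inconclusive = shift above 1 C but not above 3 C; inactive = the rest.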
# Target: 15-hydroxyprostaglandin dehydrogenase [NAD(+)] (Homo sapiens) (UniProt P15428)
# Assay: Thermal Shift Assay for Inhibitors of HPGD (15-Hydroxyprostaglandin Dehydrogenase)
# Settings: Recombinant HPGD thermal shift, SYPRO orange DSF, at 250 µM, stronger effect = higher value
# Experimental: Assay Overview: Human 15-Hydroxyprostaglandin dehydrogenase (HPGD) catalyzes the inactivation of prostaglandin E2, and plays a major role in cancer biology by antagonizing the oncogenic potential of cyclooxygenase type 2 (COX2). Studies to assess the stability of human 15-PGDH in presence of compounds was performed as described (Niesen et al., 2007) with variations. References 1. Myung SJ, Rerko RM, Yan M, Platzer P, Guda K, Dotson A, Lawrence E, Dannenberg AJ, Lovgren AK, Luo G, Pretlow TP, Newman RA, Willis J, Dawson D, Markowitz SD. 15-Hydroxyprostaglandin dehydrogenase is an in vivo suppressor of colon tumorigenesis. Proc Natl Acad Sci U S A. 2006 Aug 8;103(32):12098-102. 2. Yan M, Rerko RM, Platzer P, Dawson D, Willis J, Tong M, Lawrence E, Lutterbaugh J, Lu S, Willson JK, Luo G, Hensold J, Tai HH, Wilson K, Markowitz SD. 15-Hydroxyprostaglandin dehydrogenase, a COX-2 oncogene antagonist, is a TGF-beta-induced suppressor of human gastrointestinal cancers. Proc Natl Acad Sci U S A. 2004 Dec 14;101(50):17468-73. 3. Yang L, Amann JM, Kikuchi T, Porta R, Guix M, Gonzalez A, Park KH, Billheimer D, Arteaga CL, Tai HH, Dubois R, Carbone DP, Johnson DH. Inhibition of Epidermal Growth Factor Receptor Signaling Elevates 15-Hydroxyprostaglandin Dehydrogenase in Non-Small-Cell Lung Cancer. Cancer Res. 2007 Jun 15;67(12):5587-5593. 4. Niesen FH, Berglund H, Vedadi M: The use of differential scanning fluorimetry to detect ligand interactions that promote protein stability. Nature protocols 2007; 2:2212-2221 NIH Chemical Genomics Center [NCGC] Structural Genomics Consortium [SGC]
# HPGD was diluted to a final assay concentration of 1 uM in 100 mM Tris buffer, pH 8.0, containing 0.01% Tween-20 and 1:1000 SYPRO orange dye. The final assay volume is 10 ul, with or without 200 uM of either NAD+ or NADH. Compounds were added 1:5 from appropriate stock solutions in 10% (v/v) DMSO to comprise either 50 or 250 uM final concentrations. Heat denaturation curves were recorded using a RT-PCR instrument (Mx3005p, Agilent) applying a temperature gradient of 2 degree C/min. Analysis of the data was performed using DSF Analysis vers. 2.5 (ftp://ftp.sgc.ox.ac.uk/pub/biophysics) and Prism 5.0 (GraphPad Software, Inc.)
# 15-hydroxyprostaglandin dehydrogenase [NAD(+)] (Homo sapiens), sequence (P15428 whole entry, looked up): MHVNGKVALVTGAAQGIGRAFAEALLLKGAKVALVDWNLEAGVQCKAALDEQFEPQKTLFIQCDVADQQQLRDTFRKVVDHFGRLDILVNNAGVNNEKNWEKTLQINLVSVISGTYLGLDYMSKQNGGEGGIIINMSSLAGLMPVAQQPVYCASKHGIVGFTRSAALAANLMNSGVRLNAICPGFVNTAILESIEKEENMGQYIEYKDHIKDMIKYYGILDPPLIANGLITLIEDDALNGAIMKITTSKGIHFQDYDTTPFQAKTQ
row,Structure (SMILES),thermal shift (delta Tm)
1,O=C(c1ccc(N2C(=O)C3CC=C(Cl)CC3C2=O)cc1)N1CCCCC1 (centres undefined),3 C (active)
2,COc1ccc(OC)c(C(=O)c2ccc(C(=O)N3CCCCC3)cc2)c1,3 C (active)

# Same assay, conditions: Recombinant HPGD thermal shift, SYPRO orange DSF, measured here: delta Tm with NADH cofactor, at 250 µM, stronger effect = higher value
row,Structure (SMILES),thermal shift (delta Tm) [C]
1,O=C(c1ccc(N2C(=O)C3CC=C(Cl)CC3C2=O)cc1)N1CCCCC1 (centres undefined),6.1
2,COc1ccc(OC)c(C(=O)c2ccc(C(=O)N3CCCCC3)cc2)c1,6.6
